Sampled rows, rich in hits. Any-hit rate of the full collection: about 2.7%.
SENP6 inh: inhibitors of human SENP6 protease; Recombinant SENP6 catalytic domain, aminoluciferin luminescence; inhibition, % at 10 µM; hit rate 1.8% among 330,000; AID 2599;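 active = inhibition above about 50% at the single tested dose, limit read from the data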;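 also: plate controls were DMSO wells with enzyme for no effect and DMSO wells lacking enzyme for full effect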
Target sequence (Q9GZR1 628-1112 limits assumed): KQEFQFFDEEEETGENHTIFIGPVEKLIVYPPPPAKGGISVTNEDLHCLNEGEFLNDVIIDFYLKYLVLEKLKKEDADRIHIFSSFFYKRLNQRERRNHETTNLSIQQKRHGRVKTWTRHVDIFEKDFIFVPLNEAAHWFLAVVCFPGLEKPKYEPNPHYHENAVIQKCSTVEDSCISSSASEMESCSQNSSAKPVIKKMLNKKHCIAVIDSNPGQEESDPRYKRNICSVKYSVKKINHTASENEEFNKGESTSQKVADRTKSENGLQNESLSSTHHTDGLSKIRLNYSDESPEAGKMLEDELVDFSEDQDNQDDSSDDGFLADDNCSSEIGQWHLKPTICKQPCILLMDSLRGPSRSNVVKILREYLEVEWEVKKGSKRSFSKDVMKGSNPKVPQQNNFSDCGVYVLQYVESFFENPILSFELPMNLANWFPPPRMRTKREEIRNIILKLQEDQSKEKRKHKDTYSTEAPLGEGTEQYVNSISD
HSP90 refold inh: blocks HSP90-mediated luciferase refolding in reticulocyte lysate | Rabbit reticulocyte lysate, luciferase refolding luminescence, 3 h | inhibition, % at 5.6 µM | hit rate 0.91% among 290,000;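 active = inhibition above the screen-wide mean plus 3 SD, computed separately per campaign, cut at about 16% in these data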;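 also: 0% = DMSO wells and 100% = 60 µM geldanamycin wells; inhibitors lower the luminescence because luciferase stays unfolded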
SENP7 inh: blocks the human protease SENP7; Q9BQF6; AID 434973; hit rate 1.5% among 330,000; inhibition, % at 5 µM; recombinant SENP7, Z-RLRGG-aminoluciferin luminescence, 40 min;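 active = inhibition above about 50% at the single test dose, limit read from the data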;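 also: plate controls were DMSO with enzyme for no effect and no enzyme buffer wells for full effect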
SENP8 block-1: blocks human SENP8 cleavage of Nedd8 substrate; Q96LD8; recombinant SENP8, Nedd8 substrate fluorescence; inhibition, % at 20 µM; hit rate 0.64% among 360,000; in the data active = inhibition mostly above about 40%, no sharp cut-off; inactive = mostly below about 27%
Target sequence (Q96LD8 whole entry, looked up): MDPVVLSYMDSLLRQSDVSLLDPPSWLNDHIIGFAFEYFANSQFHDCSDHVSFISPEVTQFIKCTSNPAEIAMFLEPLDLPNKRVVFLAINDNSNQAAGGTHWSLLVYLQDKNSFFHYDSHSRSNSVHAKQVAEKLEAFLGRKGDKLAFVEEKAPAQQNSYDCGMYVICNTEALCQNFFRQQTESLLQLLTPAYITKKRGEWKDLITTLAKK
SENP8 block-2: blocks the human protease SENP8 | Q96LD8 | purified SENP8, Z-RLRGG-aminoluciferin cleavage, luminescence | inhibition, % at 10 µM | hit rate 1.2% among 330,000; in the data active = inhibition above about 50%
HSP90 confirm: confirmation of HSP90 inhibitors | shares compounds with HSP90 refold inh | rabbit reticulocyte lysate, luciferase refolding luminescence, 3 h | inhibition, % at 5.9 µM | hit rate 64% among 2,300; in the data active = inhibition above about 18%;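 also: 0% = vehicle wells and 100% = reference inhibitor wells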
luciferase ctr: firefly luciferase inhibition, HSP90 counter-screen | AID 1847 | hit rate 48% among 2,300 | shares compounds with HSP90 refold inh | inhibition, % at 5.9 µM | purified native firefly luciferase, luminescence;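 active = inhibition above the mean inhibition of all tested sample wells plus 3 SD, cut at about 10% in these data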;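 also: 0% = DMSO with luciferase and 100% = wells lacking luciferase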
SENP8 conf: human SENP8 inhibition, confirmed; shares compounds with SENP7 inh; Recombinant SENP8, Z-RLRGG-aminoluciferin luminescence, 60 min; inhibition, % at 12.5 µM; hit rate 40% among 6,200; AID 488912;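 active = mean inhibition across replicates above about 50%, limit read from the data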
SENP6 confirm: confirmation of human SENP6 protease inhibitors; shares compounds with SENP7 inh; recombinant SENP6, Z-RLRGG-aminoluciferin luminescence; inhibition, % at 12.5 µM; hit rate 58% among 6,200; AID 488915
SENP7 conf: confirmation of human SENP7 protease inhibitors. shares compounds with SENP7 inh. recombinant SENP7, Z-RLRGG-aminoluciferin luminescence, 40 min. inhibition, % at 12.5 µM. hit rate 69% among 6,200. AID 488917
Casp3 SENP sel: selectivity test for SENP inhibitors: human caspase-3 inhibition; inhibition, % at 12.5 µM; hit rate 60% among 6,200; shares compounds with SENP7 inh; purified caspase-3, Z-DEVD-aminoluciferin luminescence, 60 min;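 active = mean inhibition above about 50%, limit read from the data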;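 also: plate controls were enzyme with DMSO for no effect and wells without caspase-3 for full effect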
SENP luc ctr: counter-screen for SENP inhibitors: luminescence interference; shares compounds with SENP7 inh; Pre-incubated SENP8/Z-RLRGG-aminoluciferin, luciferase luminescence interference; inhibition, % at 12.5 µM; hit rate 39% among 6,200; AID 488919;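 active = mean inhibition above about 50% when retested at one dose, limit read from the data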;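 also: plate controls were DMSO wells with completed reaction for no effect and substrate without enzyme for full effect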
An asterisk follows results filed as active; x = no result shown.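 The calls were made as follows, unless noted: active = mean inhibition above about 50% in the one-dose retest (limit read from the data); inactive = the rest.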

SMILES	SENP6 inh	HSP90 refold inh	SENP7 inh	SENP8 block-1	SENP8 block-2	HSP90 confirm	luciferase ctr	SENP8 conf	SENP6 confirm	SENP7 conf	Casp3 SENP sel	SENP luc ctr
N#Cc1c(NC(=O)c2ccccc2Cl)n(Cc2ccccc2)c2nc3ccccc3nc12	x	5.5	x	-297.6	x	x	x	x	x	x	x	x
Nc1cccc2c1C(=O)N(CCOc1ccccc1F)C2=O	83.1*	29.6*	73.0*	-320.3	72.9*	51.4*	45.3*	79.2*	79.8*	95.2*	78.7*	82.9*
C=CCN(C(=O)c1ccccc1)C1CCS(=O)(=O)C1 (stereo not drawn)	-33.5	1.2	3.7	1.7	3.3	x	x	x	x	x	x	x
CC1CCN(S(=O)(=O)c2ccc3c(c2)N(CC(=O)NCCCN2CCCCC2C)C(=O)CS3)CC1 (stereo not drawn)	15.6	-7.2	4.4	16.3	-0.2	x	x	x	x	x	x	x
Clc1ccc2nc(-c3ccc4c(c3)OCO4)cn2c1	75.4*	23.6*	79.3*	-416.4	78.2*	72.9*	70.9*	28.8	86.0*	69.7*	63.8*	11.1
CCC(=O)Nc1cc2nn(-c3ccc(C)cc3)nc2cc1C	-14.2	51.4*	51.3*	-404.5	4.2	75.5*	66.8*	10.8	6.6	11.3	7.5	-1.9
CCCOc1ccc(/C(O)=C2/C(=O)C(=O)N(c3ccccn3)C2c2ccc(OC)cc2)cc1C (stereo not drawn)	11.2	1.8	10.9	-25.8	5.2	x	x	x	x	x	x	x
O=C(O)c1cc(N/N=C/c2ccncc2)ccc1Cl	60.3*	24.9*	41.2	-207.8	37.2	61.7*	10.4*	58.1*	54.1*	84.7*	24.6	72.2*
O=C(OCc1ccc(COC(=O)c2cccnc2Cl)cc1)c1cccnc1Cl	-8.0	-2.2	-4.1	1.2	-22.4	x	x	x	x	x	x	x
O=S(=O)(O)c1ccc(Cl)c(Cl)c1	x	x	x	8.7	x	x	x	x	x	x	x	x
N/C(=N\OC(=O)COc1ccccc1)c1ccncc1	-31.3	4.5	-3.1	20.0	-5.7	x	x	x	x	x	x	x
COc1ccc(N=CC2=C(O)c3ccccc3C2=O)cc1	95.2*	28.9*	99.1*	45.8*	92.9*	76.8*	79.7*	4.2	67.2*	28.5	89.0*	18.9
O=C1CC(c2ccccc2)CC(=O)N1c1ccc(C(F)(F)F)cc1	-15.5	x	-9.8	16.1	-13.5	x	x	x	x	x	x	x
COc1ccc2nc(NC(=O)c3ccccc3F)sc2c1	86.8*	18.2*	92.8*	-95.5	83.4*	38.1*	31.4*	74.6*	84.6*	98.5*	87.3*	29.1
Cc1ccc(C(=O)Nc2ccc3nc(C)sc3c2)s1	-0.2	-2.4	-0.2	19.5	0.5	x	x	x	x	x	x	x
O=C(COc1ccc2c(c1)OCO2)Nc1nccs1	95.7*	37.1*	95.1*	7.9	89.6*	52.7*	36.4*	94.7*	94.9*	101.6*	97.2*	93.3*
OC1(c2ccc(Cl)cc2)CCN(Cc2nc(-c3cnccn3)no2)CC1	-4.7	-0.6	-0.7	-1.2	5.1	x	x	x	x	x	x	x
O=C(Nc1cccc([N+](=O)[O-])c1)c1cnccn1	8.5	0.6	-1.1	1.2	-10.7	x	x	x	x	x	x	x
CC(=NCc1ccco1)c1c(C)[nH]n(-c2nc3ccccc3s2)c1=O	64.7*	31.6*	2.1	14.1	24.1	49.7*	16.5*	3.3	2.5	72.8*	49.6	16.9
C/C(=N\NC(=O)c1cccc(Br)c1)c1ccccn1	-14.5	5.1	-1.5	18.7	-4.2	x	x	x	x	x	x	x
COC(=O)c1ccc(NC(=O)c2cccc(C)c2)cc1	29.9	-1.6	12.5	15.3	-6.5	x	x	x	x	x	x	x
Cc1ccccc1NC(=O)Nc1ccccc1C(N)=O	-6.4	9.4	2.6	-4.2	-4.9	x	x	x	x	x	x	x
CSc1nnc(NC(=O)c2ccc3c(c2)OCO3)s1	96.4*	54.5*	96.9*	-109.4	89.8*	81.5*	71.8*	29.7	37.8	64.5*	51.2*	11.6
O=C(/C=C\Nc1ccccn1)c1ccccc1	95.3*	38.6*	96.7*	-208.8	89.9*	73.8*	70.0*	95.8*	96.5*	101.8*	97.0*	94.4*
CC1CCc2nc(NC(=O)c3ccco3)sc2C1 (stereo not drawn)	86.6*	53.6*	80.3*	1.6	79.3*	82.3*	76.8*	88.3*	88.4*	98.4*	89.2*	45.7
SMILES	SENP6 inh	HSP90 refold inh	SENP7 inh	SENP8 block-1	SENP8 block-2	HSP90 confirm	luciferase ctr	SENP8 conf	SENP6 confirm	SENP7 conf	Casp3 SENP sel	SENP luc ctr
CCOc1cccc(C(=O)Nc2ccc(N(CC)CC)cc2)c1	3.6	-3.9	3.7	9.8	-12.3	x	x	x	x	x	x	x
CC(C(=O)N1CCN(c2ccccc2)CC1)N1C(=O)C2CC=CCC2C1=O (stereo not drawn)	16.2	2.7	6.7	12.0	11.8	x	x	x	x	x	x	x
CCn1c(SCC(=O)NCc2ccco2)nc2ccccc2c1=O	-9.7	-0.9	4.0	-9.6	-2.8	x	x	x	x	x	x	x
N/C(=N\OC(=O)c1ccc([N+](=O)[O-])cc1Cl)c1ccccn1	95.5*	66.5*	95.4*	31.5	90.7*	60.6*	89.7*	82.5*	96.1*	102.5*	97.4*	17.0
O=C(Nc1nc2cc3c(cc2s1)OCCO3)c1ccco1	96.9*	78.4*	100.4*	-465.3	96.3*	91.1*	88.9*	96.7*	97.8*	102.0*	97.1*	96.5*
O=C(NCc1ccccc1)C1CCC(=O)N(CC2CCCCC2)C1 (stereo not drawn)	0.9	-1.3	1.0	1.2	-14.0	x	x	x	x	x	x	x
Cc1ccc(Nc2ccc(C(=O)O)cc2N)cc1	97.7*	19.9*	98.1*	x	94.4*	4.5	-19.7	97.9*	99.0*	102.0*	89.2*	97.1*
Cc1ccc(C(=O)O/N=C(\N)c2ccccc2)c(Cl)c1	98.6*	56.4*	98.9*	16.0	96.7*	79.6*	86.6*	5.3	3.5	10.1	4.1	4.9
O=C(O)c1ccc(N/N=C/c2ccc(OC(=O)c3ccccc3Cl)cc2)cc1	91.4*	36.0*	46.6	-21.5	89.6*	88.4*	7.0	76.5*	96.5*	97.7*	45.1	7.3
CCOc1cccc(C(=O)Nc2ccc3ccccc3c2)c1	92.9*	19.2*	92.2*	2.4	88.4*	47.0*	37.3*	7.4	65.7*	98.9*	48.5	2.4
O=[N+]([O-])c1ccc(Cl)c(S(=O)(=O)Nc2ccc(-c3ccc(N4CCCC4)nn3)cc2)c1	-12.1	x	-7.5	14.7	-3.3	x	x	x	x	x	x	x
COc1ccc(S(=O)(=O)N2CCCC(C(=O)NCc3ccncc3)C2)cc1Cl (stereo not drawn)	-20.3	-2.9	0.1	9.6	-7.3	x	x	x	x	x	x	x
